High-throughput results as filed in PubChem BioAssay.
Compounds with a hit are over-represented: about 2.6% of the library has one in this group of screens.
BRCA1 expr up: qHTS Assay to Identify Small Molecule Activators of BRCA1 Expression | MCF7-BRCA1-FFLuc reporter, luminescence, 48 h; response scale: scaled: vehicle 0%, 10 µM genistein 100% | Potency, µM (doses to about 46.1 µM), usual class: activators | hit rate 1.1% among 380,000 | AID 624202, 2012; note: nearly all actives have a fitted effect of over 80% in size
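48 h compound treatment of MCF7-BRCA1-FFLuc cells (phenol-red free MEM, 37 °C), then 15 min with luciferase substrate and luminescence imaging.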
GLP1R cytotox: qHTS of GLP-1 Receptor Inverse Agonists: Cytotox Screen | HEK293 cAMP-luciferase reporter cells, luminescence, 24 h | hit rate 0.13% among 410,000 | Potency, µM (titrated, usually from 38.3 µM), most hits filed as inhibitors;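 note: loss of luciferase light is scored as toxicity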
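To flag toxic compounds, the library was rerun on cells for 24 hr at 37 deg C and 5% CO2. Viability-linked luminescence was captured 12 min after adding luciferase detection reagent.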
GLP1R inv ag: qHTS of GLP-1 Receptor Inverse Agonists (Inhibition Mode) | HEK293 GLP-1R CRE-luciferase, luminescence, 24 h; GLP-1R form is constitutively active | Potency, µM (series often up to 38.3 µM), usual class: inhibitors | hit rate 1.6% among 410,000 | AID 624417, 2012; note: nearly all actives have a fitted effect of over 55% in size
Target sequence (P43220 whole entry, looked up): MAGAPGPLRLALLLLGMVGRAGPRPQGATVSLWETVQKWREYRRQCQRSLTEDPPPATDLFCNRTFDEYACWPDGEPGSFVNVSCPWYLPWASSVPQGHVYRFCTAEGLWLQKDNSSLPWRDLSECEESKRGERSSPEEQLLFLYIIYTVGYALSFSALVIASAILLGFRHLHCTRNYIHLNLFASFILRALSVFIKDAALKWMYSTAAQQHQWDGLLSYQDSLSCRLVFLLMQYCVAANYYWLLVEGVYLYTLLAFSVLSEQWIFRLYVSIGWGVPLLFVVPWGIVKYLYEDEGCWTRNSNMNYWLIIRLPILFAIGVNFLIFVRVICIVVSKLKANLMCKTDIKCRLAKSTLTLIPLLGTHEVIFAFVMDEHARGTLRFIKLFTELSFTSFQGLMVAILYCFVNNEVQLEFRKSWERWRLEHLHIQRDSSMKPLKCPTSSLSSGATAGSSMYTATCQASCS
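Inverse agonists were sought by their lowering of basal cAMP reporter luciferase output in HEK293 cells stably carrying constitutively active human GLP-1R, after 24 h compound treatment.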
GLP-1R agonist: qHTS of GLP-1 Receptor Agonists. Glucagon-like peptide 1 receptor (Homo sapiens), P43220. HEK293 GLP-1R CRE-luciferase, luminescence, 4-6 h; cells express a hypersensitive GLP-1R form. Potency, µM (highest dose often 45.6 µM), most hits filed as activators. hit rate 0.007% among 380,000. AID 624172, 2012
Of the large screens only hits and unclear results are named; the others gave an inactive call. Calls come from the whole dose curve; as a rule, active = well fitted curve in the direction sought with a large enough effect; inconclusive = small, poorly fitted or top-dose-only effect, or another doubt; inactive = no such curve, though single readings can be large; an effect the other way counts as inactive or inconclusive.

COc1ccc(S(=O)(=O)Nc2ccc(Nc3ccccc3)cc2)cc1	GLP1R inv ag 7.08µM
Cc1cc(C)c(C(=O)NC2CC(C)(C)Cc3c2cnn3-c2ccccc2)o1 (stereo not drawn)	GLP1R inv ag 10µM
Cc1nc(CSc2ccc(Cl)cc2)cc(NCc2ccccc2)n1	BRCA1 expr up inconclusive, GLP1R inv ag inconclusive
COc1ccccc1N1CCN(C(CNC(=O)C(=O)NCc2ccc(F)cc2)c2cccnc2)CC1 (stereo not drawn)	none (no result: BRCA1 expr up, GLP-1R agonist)
OCc1ccc(-c2cccc3nccn23)cc1	none
CN(C)Cc1cc(C(C)(C)c2ccccc2)ccc1O	GLP1R inv ag 10µM
Fc1ccc2c(-c3cccc(C(F)(F)F)c3)c(-c3ccccc3)ncc2c1	GLP1R inv ag inconclusive
CC(=O)c1cnc2c(-c3cccc(Br)c3)cnn2c1C	BRCA1 expr up 8.9µM
COc1ccc(N2C(=O)c3ccccc3NC2c2ccc(OC)c(CSc3ccccn3)c2)cc1 (stereo not drawn)	none
Cc1cccc(-c2nsc(SCC(=O)N3CCCC3)n2)c1	BRCA1 expr up inconclusive
Cc1cccc2cc3c(nc12)SC(=NCC1CCCO1)N(Cc1ccco1)C3 (stereo not drawn)	GLP1R cytotox inconclusive, GLP1R inv ag inconclusive
N#CN=c1snc(-c2ccccc2)n1-c1ccc(Cl)cc1	none (no result: GLP1R cytotox, GLP1R inv ag, GLP-1R agonist)
CN1CC[C@H](CN2c3ccccc3Sc3ccccc32)C1	none (no result: GLP1R cytotox, GLP1R inv ag)
CC(=O)NC(c1cccc(F)c1)c1nc(-c2ccoc2)cs1 (stereo not drawn)	none
Cc1ccc(C(=O)NCC2CCCN2S(=O)(=O)c2ccc(C)cc2)cc1 (stereo not drawn)	GLP1R inv ag inconclusive
O=C1NC[C@H](CCCCN2CCN(CC3CCCCC3)C(=O)C2=O)N(CCc2ccccc2)C1=O	none
C[C@H](NC(=O)[C@@H]1CCCN1C(=O)[C@@H]1CCCN1C(=O)c1cccc2ccccc12)c1ccccc1	none
Cc1cc(C)nc(-n2nc(C)cc2NC(=O)CN2CCCC2)n1	GLP1R cytotox inconclusive, GLP1R inv ag inconclusive
COc1ccccc1-c1nn(-c2ccccc2)cc1C(=O)N1CCc2ccccc2C1	GLP1R inv ag 10µM
O=C(Nc1ccc(F)c(Cl)c1)N1CCCCCC1	BRCA1 expr up 8.9µM
O=C(CSc1nc2c(sc3ccccc32)c(=O)n1CCCN1CCCC1)NCc1ccco1	GLP1R cytotox inconclusive, GLP1R inv ag 10µM
COC(=O)c1[nH]c2cc(C)ccc2c1NC(=O)CN1CCN(c2ccccc2OC)CC1	GLP1R inv ag 3.16µM
Oc1ccc(-c2nnc(SCC3CCCCC3)o2)cc1	BRCA1 expr up 6.3µM, GLP1R cytotox inconclusive, GLP1R inv ag inconclusive
CN(C)CCCN(Cc1ccccc1)C(=S)Nc1ccc(SC(F)F)cc1	GLP1R inv ag 11µM
COc1cc(-c2nc(-c3cccc(Cl)c3)c(-c3ccccc3)[nH]2)cc(OC)c1OC	GLP1R cytotox inconclusive, GLP1R inv ag 3.55µM (no result: BRCA1 expr up, GLP-1R agonist)
Cc1ccc(N=C2SC(C(=O)NCCc3ccccc3)CC(=O)N2C)cc1C (stereo not drawn)	GLP1R inv ag inconclusive
OC(COc1ccc2ccccc2c1Br)Cn1cnc(-c2ccccc2)c1 (stereo not drawn)	GLP1R inv ag 10µM
Cc1ccc(N=C2NC(=O)/C(=C/c3cccn3C)S2)cc1C	GLP1R cytotox inconclusive
COc1ccc(C(=O)Nc2cc(C(C)C)c(O)c(S(=O)(=O)c3ccc(OC)cc3)c2C)cc1	BRCA1 expr up 5.6µM, GLP1R inv ag inconclusive
CCOC(=O)C1=C(C)N(CC)C(=S)NC1c1ccc(Cl)cc1 (stereo not drawn)	GLP1R cytotox inconclusive, GLP1R inv ag 10µM
O=C(NCc1ccccc1CN1CCCC1)c1ccc(S(=O)(=O)Nc2ccccc2)cc1	GLP1R inv ag 13µM
CC(=NNC(=S)N(Cc1ccccn1)Cc1ccccn1)c1cnccn1	GLP1R cytotox 4.5µM, GLP1R inv ag inconclusive
Cc1ccc(NC(=O)Nc2cccc(F)c2)nc1	BRCA1 expr up 3.2µM
O=C(C[n+]1cccc(Br)c1)c1cc(Cl)ccc1Cl	none (no result: GLP1R cytotox, GLP1R inv ag, GLP-1R agonist)
Cc1ccc(CSc2cn(CC(=O)N3CCCCC3)c3ccccc23)cc1	GLP1R inv ag 10µM (no result: BRCA1 expr up, GLP-1R agonist)
CCc1ccc(CNC(=O)c2ccc(CSc3nc4ccncc4n3Cc3ccccc3)cc2)cc1	GLP1R inv ag inconclusive (no result: BRCA1 expr up, GLP-1R agonist)
O=[N+]([O-])c1ccc(-c2cnc(SCc3ccccc3Cl)[nH]2)cc1	GLP1R inv ag 10µM
O=C(Nc1ccc(Cl)c(S(=O)(=O)N2CCOCC2)c1)C1CCC1	none
Cc1ccc(NC(=O)C(c2ccccc2)N(C)C)cc1Cl (stereo not drawn)	GLP1R inv ag 5.01µM
Oc1oc(-c2ccccc2)nc1C=Nc1ccccc1	GLP1R cytotox inconclusive
NC(=O)[C@H]1CC2(CC(c3cccc(NC(=O)COc4ccc(Cl)cc4)c3)=NO2)CN1C(=O)CC(c1ccccc1)c1ccccc1 (stereo partly drawn)	GLP1R inv ag 10µM
O=C1c2ccccc2NC(c2ccccc2O)N1O (stereo not drawn)	none
Cc1ccc(C)c(CN2C(=O)N(c3cc(Cl)ccc3C)S(=O)(=O)c3ccccc32)c1	none
Cc1ccc([N+](=O)[O-])cc1NC(=O)CN(C1CCCCC1)S(=O)(=O)c1ccc(Cl)cc1	GLP1R inv ag inconclusive
COc1ccc(Cn2c(SCC(=O)NCc3ccc(Cl)cc3)nc3ccsc3c2=O)cc1	none
Cc1ccc(C)c(S(=O)(=O)N2CCCC2CNC(=O)C(=O)Nc2ccccc2)c1 (stereo not drawn)	GLP1R inv ag inconclusive
CCC(=O)N1CCC(c2ccc(OC)cc2)=N1	BRCA1 expr up 11.2µM
CN(C)C(=O)c1cc(C(=O)c2ccc(F)cc2Cl)c[nH]1	none
O=C(NC1CCCC1)C(c1ccccc1)N(C(=O)c1ccco1)C1CCCC1 (stereo not drawn)	GLP1R cytotox inconclusive, GLP1R inv ag 12.6µM
CCOC(=O)CN(c1sc(C)c(C)c1C(=O)OCC)S(=O)(=O)c1ccc(C)cc1	GLP1R inv ag inconclusive
CSc1nc(NCCOC(C)=O)c(C#N)c(-c2ccc(C(C)(C)C)cc2)n1	none (no result: BRCA1 expr up, GLP-1R agonist)
COc1ccc(-c2csc(N(C)C(=O)c3cccs3)n2)cc1	BRCA1 expr up 10µM
Cc1cc2nc(-c3ccccc3)cc(=O)n2[nH]1	BRCA1 expr up 10µM
COc1ccc(-n2ncc(C(=O)N3CCN(c4cc(C)ccc4C)CC3)c2C2CCN(C(=O)OC(C)(C)C)CC2)cc1	none (no result: BRCA1 expr up, GLP-1R agonist)
CCOc1ccc(-c2cc(C(F)(F)F)c(C#N)c(SCC(=O)Nc3ccccc3)n2)cc1	none (no result: BRCA1 expr up, GLP-1R agonist)
Cc1c(C(=O)Nc2ccc(Oc3ccccc3)cc2)sc2nc3n(c(=O)c12)CCC3	GLP1R inv ag inconclusive
Cc1csc(NC(=O)Cc2c(F)cccc2Cl)n1	BRCA1 expr up 4.5µM
CCSc1nnc(NC(=O)c2ccccc2)s1	none
Cc1cc(Br)c2c(c1)C(O)(N1CCCCC1C)C(=O)N2 (stereo not drawn)	GLP1R inv ag 11µM
Cc1ccsc1C(=O)OCC(=O)N1CCc2ccccc2C1	BRCA1 expr up 7.94µM, GLP1R inv ag inconclusive
CCOC(=O)c1ccc(-c2ccc3c(c2)CCC3)nc1C	BRCA1 expr up 10µM
O=C(Nc1ccc(Cl)cc1)N1CC=CCC1	BRCA1 expr up 7.9µM
